Consider 24 molecules from article PMC10163288.

Only a sample is shown. No count for the full screen is at hand. Unmarked numbers belong to inactive results.

B1: il2ra_site1_3nfp_sap_17_mot_HHH_b1_07644_af2_000000110_0001_40_57_H_._HEEHE_2706_0001_0000400054_0000001_0_0001_af2pred_0001_af2pred_1_swapped (protein)
chain: SSSSDALEFVEELAEKAFENNDKFQLRALYKLLREALEKTGNPEAEEVLEKVEELLRELQSSSSS
B2: il2ra_site2_2erj_sap_25_mot_ca9fcc9ace360711d783d1260e4fbff1_0001_1_af2_000000007_0001_15_32_H_._7f39e2d7389de0c2f60e905c27398b6a_0001_1_af2_0001_0000400011_000 … (protein)
chain: SSSSSYEERVEELLEEAEEAYREGDLHAVYRLAVEALHVASELGDQELIRLVAEFVEKISDSSSS
B3: il2ra_site1_2b5i_sap_16_mot_HHH_b1_01419_af2_000000080_0001_42_53_H_._HHH_b1_05266_af2_0001_0000100001_0000001_1_0001_af2pred_dldesign_0_af2pred (protein)
chain: SSSSSNQDEVYRLYKEALRLYKEGKREEAKKVLEEALKLAEKNKDEVAVKELKELLKRLESSSSS
B4: il2ra_site1_1z92_normal_mot_9b3351f2f66fbcc824ad33b4da01f8ef_0001_af2_000000012_0001_16_32_H_._HHH_b1_08171_0001_0000100006_0000001_0 (protein)
chain: SSSSSEEVLKKDLRFAVEARNPSSFRRLAELARRDLKEAGDEEALREFEEFVEELEQELGSSSSS
B5: il2ra_site1_1z92_normal_mot_HHH_b1_00893_000000159_0001_19_35_H_._43152d1d296b358565056a4a32fd9b81_0001_1_af2_0001_0000300029_0000001_0_af2pred_0001_af2pred_1_s … (protein)
chain: DDEELEEKLKEAAENRDVEKLEELLRELLELLGDPAVKFLLEFFERLLKRDEEDAVKNVLRFVSF
B6: il2ra_site1_2b5i_normal_mot_HHH_b1_06428_000000224_0001_1_17_H_._HHH_b1_02461_0001_0000700038_0000001_0_af2pred_dldesign_0_af2pred (protein)
chain: SSSSSSLAEARRLLLETEELLKAGKLEELAKLKKRIDALKAASDDPKVKKIADLINEALESSSSS
B7: il2ra_site2_2erj_normal_mot_c2bf78bdce995293a161f7082e24b401_0001_af2_000000082_0001_17_32_H_._HHH_b1_07868_0001_0000100001_0000001_0 (protein)
chain: SSSSSDEEEIRREVEELLEKVEEVPDLEEAYRLANEALRLASRLQDEELLRLILEVVQRHSSSSS
B8: il2ra_site2_3nfp_normal_mot_HHH_b1_05627_af2_000000038_0001_43_56_H_._HHH_b1_07199_af2_0001_0000600017_0000001_0 (protein)
chain: SSSSDKAEEYLRIALELLEEAIKAGDEESAKSILEVARLAAELHNDEEVEERLEELEELLSSSSS
B9: il2ra_site1_3nfp_normal_mot_HHH_b1_04049_af2_000000244_0001_42_55_H_._d1fb33ed66649044859e967e86ea168f_0001_af2_0001_0000200005_0000001_0 (protein)
chain: TKEKAIEDIIRALKQLPDPEVRELAEEAEELLENGDPEEALKVLKEAAKLLGDPVLEKLIEQYLT
B10: il2ra_site2_3nfp_sap_7_mot_HHH_b2_00746_000000285_0001_20_36_H_._HHH_b2_00413_af2_0001_0000200017_0000001_0_0001 (protein)
chain: SSSSDEVEELLREIRELLEEGDTYEAAQLLVRVSEIAAKLGDPELVKIVLELYKILKEKASSSSS
B11: il2ra_site2_3nfp_normal_mot_HHH_b1_05785_af2_000000002_0001_41_57_H_._HHH_b1_03527_af2_0001_0000800015_0000001_0 (protein)
chain: SSSSDEAEEYVKAALALLEEALEQGDEELFEKLARLIELAIEDLGNPELEERLEELKERGSSSSS
B12: il2ra_site2_2erj_sap_23_mot_ca9fcc9ace360711d783d1260e4fbff1_0001_1_af2_000000007_0001_15_32_H_._HHH_b2_04203_af2_0001_0000300022_0000001_0_0001 (protein)
chain: SSSDREEARVHFLAFRAMRLNNNGNPEEAQKVLEEAKEIAEENNNEELREWLEAMERTIKHSSSS
B13: il2ra_site2_3nfp_sap_18_mot_HHH_b1_07556_000000077_0001_42_55_H_._HHH_b2_07201_0001_0000400029_0000001_0_0001 (protein)
chain: SSSSDEEEEVKRSLEYLKAVAKLHNDEELQEVIEEAERILEEDNDPEKAAEALSEIALKLASSSS
B14: il2ra_site1_2b5i_sap_7_mot_HHH_b1_05947_000000126_0001_42_56_H_._HHH_b1_05810_af2_0001_0000100008_0000001_1_0001_af2pred_0001_af2pred (protein)
chain: SSSSSEEEQRAFELYHEASRAFSNGDKERARELLEEAIELAEEAGDPKIKRELEQFLEMLSSSSS
B15: il2ra_site1_3nfp_sap_21_mot_HHH_b2_04910_af2_000000236_0001_1_18_H_._4946fae19574d7b03d9e348227509a78_0001_0001_0000300023_0000001_0_0001_af2pred_0001_af2pred (protein)
chain: SSSDEREVHKLLKEALEAALKGNPEEARELLEEAERLAKELNNPRAEHTVEKALKSFERARSSSS
B16: il2ra_site2_2erj_normal_mot_76e6e8f7232a9e65eeaab5ff8ecb4c96_0001_000000242_0001_17_31_H_._HHH_eva_0320_af2_0001_0000500007_0000001_1 (protein)
chain: SSTEEEEVRRVVEEAEELIKRGDLEEAEEVLSEAFTLVYELGDEELVILILELAHELVRLLAKSS
B17: il2ra_site2_2erj_normal_mot_af86707857d369f3e1d85dcabc5f9321_0001_000000201_0001_14_29_H_._HHH_b1_07617_0001_0001000035_0000001_1_af2pred_0001_af2pred (protein)
chain: SSSSDEEEQIERLLREARELLEEGDPERAREVVWEAAQLAAESDNEELLKEILELLREIHGSSSS
B18: il2ra_site1_2b5i_normal_mot_HHH_b1_00432_000000039_0001_1_18_H_._HHH_b1_02735_0001_0000300013_0000001_0_af2pred_dldesign_0_af2pred (protein)
chain: SSSSSSDEEIEAAEDLALQALKEKDKEKRKELLEEALRLAQKGKDAKLVAQIQELLERLKSSSSS
B19: il2ra_site2_3nfp_normal_mot_HHH_b2_04451_000000238_0001_21_37_H_._HHH_b2_00723_af2_0001_0000500044_0000001_0 (protein)
chain: SSSSDLEEEVERLIEEVERLLEEGDKHEAAQLLLEATKLVAELNNEELARILLELFELLQKSSSS
B20: il2ra_site1_3nfp_sap_8_mot_d8099cd8ef6a59b9c03de2010570d688_0001_af2_000000259_0001_37_51_H_._HHH_b2_05910_0001_0000100005_0000001_0_0001 (protein)
chain: SAEEFVKRAKELVPPELQELLERALELALKRQDPKLARLLIKAVAAIQQGDPEKAEEVLKELEER
B21: il2ra_site1_2b5i_normal_mot_HHH_b1_08745_af2_000000166_0001_39_57_H_._HHH_b1_05884_0001_0000600032_0000001_0_af2pred_dldesign_0_af2pred (protein)
chain: SSSSSPEIQKLREMFEEADRLFKAGKYEEAKELLEKALKLAKELGANLELRIIQSALEQLESSSS
B22: il2ra_site1_2b5i_sap_15_mot_1dae16775e8f4074d71d019417416b97_0001_af2_000000275_0001_1_12_H_._HHH_b2_07869_0001_0000400013_0000001_1_0001_af2pred_0001_af2pred_1 (protein)
chain: SSSSTDVAREVFRLLEEADRLARNGNPEEAEKLLREAEELAEENGNRALLKFVRAALRALSSSSS
B23: il2ra_site1_2b5i_sap_9_mot_HHH_b2_07540_af2_000000089_0001_1_16_H_._HHH_b1_01333_af2_0001_0000100003_0000001_0_0001_af2pred_0001_af2pred (protein)
chain: SSSSSSEELLELLREADELFKNGNPEEAEKVLERAEELAERNGTKSMLRSVRSMLELLRESSSSS
B24: il2ra_site1_3nfp_sap_6_mot_HHH_b2_06502_000000163_0001_42_55_H_._HEEHE_0113_0001_0000200018_0000001_0_0001 (protein)
chain: SSSSSNDEAWRLLREAYEEFKKAKSREEMRELLEEAERLARELGDERLLRDIEKWLEQMKSSSSS

As usually defined, the apparent Kd is the concentration giving half-maximal binding under the conditions of the assay.

Chain of il2ra, P01589 (P01589 whole entry): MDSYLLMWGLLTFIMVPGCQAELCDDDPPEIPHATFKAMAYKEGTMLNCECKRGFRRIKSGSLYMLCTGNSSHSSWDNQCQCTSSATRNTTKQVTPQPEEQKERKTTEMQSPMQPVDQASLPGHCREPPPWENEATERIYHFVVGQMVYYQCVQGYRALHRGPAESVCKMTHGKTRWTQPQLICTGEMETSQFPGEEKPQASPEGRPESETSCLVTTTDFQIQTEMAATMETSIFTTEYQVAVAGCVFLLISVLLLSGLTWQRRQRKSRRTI

The assay concerns the target il2ra, P01589. Briefly: yeast display titration.
On to B1, for which the “apparent Kd” value is “no binding seen”.

On to B2, for which the “apparent Kd” value is “no binding seen”.

As for B3, the “apparent Kd” value was “no binding seen”.

Turning to B4, the apparent Kd was above 1.5 µM.

Regarding B5, the apparent Kd is above 2.78 µM.

B6: the “apparent Kd” value is “no binding seen”.

For B7, the “apparent Kd” value was “no binding seen”.

Take B8: the “apparent Kd” value was “no binding seen”.

Turning to B9, the “apparent Kd” value is “no binding seen”.

Turning to B10, the “apparent Kd” value is “no binding seen”.

Turning to B11, the “apparent Kd” value was “no binding seen”.

Take B12: the “apparent Kd” value is “no binding seen”.

B13: the “apparent Kd” value was “no binding seen”.

As to B14, the “apparent Kd” value was “no binding seen”.

Take B15: the “apparent Kd” value was “no binding seen”.

Take B16: the “apparent Kd” value was “no binding seen”.

For B17, the “apparent Kd” value was “no binding seen”.

In the case of B18, the “apparent Kd” value was “no binding seen”.

On to B19, for which the “apparent Kd” value is “no binding seen”.

As for B20, the “apparent Kd” value was “no binding seen”.

For the molecule B21, the “apparent Kd” value is “no binding seen”.

For B22, the “apparent Kd” value was “no binding seen”.

B23: the “apparent Kd” value is “no binding seen”.

Regarding B24, the “apparent Kd” value was “no binding seen”.
